For 27 compounds, Inhibition results are on record in ChEMBL document CHEMBL1157539, “Thousands of chemical starting points for antimalarial lead identification” (Nature, 2010).

Common to all, as to format: functional
The subject of assay [1] is Plasmodium falciparum. Nature of the assay: GSK_TCMDC: Inhibition of Plasmodium falciparum 3D7 in whole red blood cells, using parasite LDH activity as an index of growth. Test compounds present at 2uM.
Assay [2] deals with Plasmodium falciparum. Nature of the assay: GSK_TCMDC: Inhibition of Plasmodium falciparum Dd2 in whole red blood cells, using parasite LDH activity as an index of growth. Test compounds present at 2uM.
The subject of assay [3] is HepG2. Nature of the assay: GSK_TCMDC: Percent inhibition of human HepG2 cell line. Test compounds present at 10uM.

What is called Inhibition is the change of the read-out against control, counted positive when it falls. Lower therefore signals little suppression.

With `CC(=O)Nc1ccc(S(=O)(=O)N(Cc2cccc(Oc3ccccc3)c2)C2CCN(C/C=C(\C)CCC=C(C)C)CC2)cc1`, the results for the Inhibition in assay [1], in assay [2] and in assay [3] were 100%, 99% and 22%, respectively.
For `COc1ccc(NC(=O)Nc2ccc(C)c(-c3ccc(C(=O)NCCN4CCCC4)cc3)c2)cc1`, in that order: 95%, 1% and 18%.
For `CCCc1cc(C(=O)N[C@@H](Cc2ccccc2)[C@H](O)CNC2CCOCC2)c(F)c(N2CCCCS2(=O)=O)c1`, in that order: 97%, 97% and 0%.
For `O=C(/C=C/c1ccc(Cl)c(Cl)c1)NC1CCN(Cc2ccc(O)cc2)CC1.O=C(O)C(F)(F)F`, in that order: 100%, 43% and 0%.
For `O=C(/C=C/c1ccc(Cl)c(Cl)c1)NCCCCCN1CCC(NC(=O)Nc2ccc(OC(F)F)cc2)CC1`, the Inhibition in assay [1] is recorded as 100%; in assay [2] it was 18%; in assay [3], 33%.
For `CN1CCN(c2cccc(Nc3nccc(NCC(O)c4ccccc4)n3)c2)CC1` (stereo unspecified), in that order: 100%, 4% and 30%.
For `O=C(Nc1cccc(CN2CCCN(Cc3cccc(O)c3)CC2)c1)c1cc2ccccc2s1.O=C(O)C(F)(F)F`, in that order: 100%, 75% and 15%.
For `COc1ccc(N2CCN(CCCC/C=C/c3ccc(NC(=O)c4cc(Cl)cc(Cl)c4)cc3)CC2)c(OC)c1`, in that order: 99%, 39% and 20%.
For `COc1cc(C(=O)NC2CCN(Cc3ccccc3)CC2)ccc1-c1nc2c(Cl)cc(C(F)(F)F)cc2[nH]1`, the Inhibition in assay [1] is listed as 100%; in assay [2] it was 56%; in assay [3] it was 7%.
On the same counts, the results for `Cc1ccc(C(=O)NC2CC2)cc1-c1ccc2c(cnn2S(=O)(=O)c2ccc(F)cc2)c1` are 93%, 69% and 7%.
As to `CCC(=O)N[C@@H]1CN[C@@H](C#Cc2cc3c(Nc4ccc(OCc5cccc(F)c5)c(Cl)c4)ncnc3s2)C1`, the Inhibition in assay [1] worked out at 82%; in assay [2], 0%; in assay [3], 46%.
For `COc1c(C2CCN(CCCCNC(=O)c3ccc(-c4ccc(Cl)cc4)c(O)c3)CC2)ccc2c1CCCC2`, in that order: 100%, 99% and 91%.
For `COc1ccc(NC(=O)c2ccc(Br)c(C)c2)cc1N1CCN(CCCCc2ccccc2)CC1.O=C(O)C(=O)O`, in that order: 88%, 17% and 29%.
Consider `CC(C)(C)OC(=O)NCCc1cccc(-c2c[nH]c3ncc(-c4cccc(NS(C)(=O)=O)c4)cc23)c1`, for which the Inhibition is listed as 97% in assay [1], 71% in assay [2] and 16% in assay [3].
As for `CN1CCN(CC(=O)Nc2ccc(-c3cccc(-c4nc5cc(F)ccc5[nH]4)c3)cc2)CC1`, the Inhibition in assay [1] is reported as 100%; in assay [2], 100%; in assay [3], 18%.
Turning to `O=C(COc1cccc([N+](=O)[O-])c1)Nc1ccc(-c2nc3ccccc3[nH]2)cc1`, the Inhibition in assay [1] is 99%; in assay [2], 5%; in assay [3], 12%.
For `CC(=O)c1cccc(NC(=O)c2ccc(Cl)c(S(=O)(=O)N3CCc4ccccc43)c2)c1`, in that order: 93%, 11% and 13%.
On the same counts, the results for `Clc1ccc(-c2[nH]c3ccccc3c2CN2CCC(N3CCCCC3)CC2)cc1` are 93%, 15% and 5%.
On the same counts, the results for `O=C(O)C(F)(F)F.c1ccc(C(c2ccccc2)N2CCC(NCc3ccc(OCCCN4CCCCC4)cc3)CC2)cc1` are 100%, 100% and 74%.
Regarding `O=C(Nc1ccccc1O)c1ccc(Oc2cccc(C(=O)Nc3ccccc3O)c2)cc1`, the figures for the Inhibition in assay [1], in assay [2] and in assay [3] were 97%, 70% and 33%, respectively.
In the case of `COc1ccc(C2c3cc(OC)c(OC)cc3C(=NO)C2C)cc1OC` (stereo unspecified), the Inhibition in assay [1] is recorded as 90%; in assay [2] it was 6%; in assay [3] it was 20%.
On the same counts, the results for `CCOc1ccc(-c2nonc2NC(=O)c2cccs2)cc1OCC` are 100%, 100% and 6%.
For `CC(=O)Nc1ccc(CN2CCC(NC(=O)c3cc(-c4ccc(N(C)C)cc4)cs3)C2)cc1.O=C(O)C(F)(F)F` (stereo unspecified), in that order: 83%, 1% and 15%.
On the same counts, the results for `CN(C)Cc1ccc(-c2cccc(NC(=O)c3ccc(Cl)cc3)c2)cc1.O=C(O)C(F)(F)F` are 94%, 13% and 24%.
Consider `COc1ccc(Br)cc1/C=C/C(=O)Nc1cccc(C2CCCN(C)C2)c1.O=CO` (stereo unspecified), for which the results for the Inhibition in assay [1], in assay [2] and in assay [3] were 99%, 30% and 12%, respectively.
As to `CC(=O)C=C1CC(=O)N(C[C@@H](O)[C@H]2O[C@@H]3OC(C)(C)O[C@@H]3[C@H]2O)c2ccccc2N1`, the Inhibition in assay [1] is 90%; in assay [2], 2%; in assay [3], 0%.
Turning to `O=C(/C=C/c1ccc(Cl)c(Cl)c1)NCCCCCN1CCC(NC(=O)Nc2cccc(C(F)(F)F)c2)CC1`, the Inhibition turned out to be 100% in assay [1], 11% in assay [2] and 61% in assay [3].
